PubChem BioAssay AID504329 (Southern Research Specialized Biocontainment Screening …, 2011)
Hit rate of the full screen: of about 340,000 compounds, about 1,000 (0.29%) were called active. These entries were drawn from the full list. Measured potencies and affinities stand elsewhere. A number with no mark means an inactive call. Rule as the data show it: inconclusive = inhibition above about 27% without an active follow-up result; inactive = below that.

Test: H1N1 influenza NS1A inhibitors, functional cell based assay (AID 504329)
Conditions: percent inhibition, at 12.5 µM, active compounds read high

Compound	inhibition
CCCc1cc(N2CCCC(C(=O)NCC)C2)n2ncnc2n1 (stereo unspecified)	-10%
NC(=O)C1(N2CCCCC2)CCN(c2ccc3nnc(-c4ccccc4)n3n2)CC1	-13.3%
COC(=O)c1cc(C(=O)c2c(C)cc3ccccn23)cc([N+](=O)[O-])c1	16.9%
Cc1cc2ccccn2c1C(=O)c1cccc([N+](=O)[O-])c1	4.98%
O=C(NCCC1=CCCCC1)C(=O)NCCc1ccc(Cl)cc1	1.14%
C=CC[C@@H](CC(=O)N[C@@H](CO)Cc1ccccc1)C(=O)N[C@H](C)COC(=O)[C@@H](CC=C)Cc1ccc(F)cc1	-3.08%
CCOC(=O)/C(=N\Nc1ncnc2ccccc12)c1ccc(C)cc1	12.6%
COc1ccc(/C(=N/Nc2ncnc3ccccc23)C(=O)O)cc1	5.64%
O=C(NCc1ccccn1)Nc1cc(Cl)ccc1Cl	-13.2%
COc1ccc(CNC(=O)Cn2cc(C(F)(F)F)ccc2=O)cc1	-8.07%
COc1ccc(/C=C2/C(=O)N(Cc3ccccc3)N=C2C)cc1	-0.08%
CN(C)c1ccc(/C=C2\C(=O)NC(=O)N(Cc3ccc(F)cc3)C2=O)cc1	-0.15%
CN(C)c1ccc(C=C2C(=O)OC(C)(C)OC2=O)cc1	0.66%
CC1=NN(CCC#N)C(=O)/C1=C/c1ccc(N(C)C)cc1	18.1%
COc1ccc(CCC(=O)OCC(=O)Nc2ccccc2OC(F)F)cc1OC	-3.13%
CCOC(=O)C(NC(C)=O)(Nc1ccc(S(=O)(=O)Nc2nccs2)cc1)C(F)(F)F (stereo unspecified)	-7.42%
Cc1cccc(-n2c(O)c(C=Nc3cc(O)ccc3C)c3ccccc3c2=O)n1	3.61%
COc1cc(C2C(C(C)=O)=C(O)C(=O)N2CCN(C)C)ccc1O (stereo unspecified)	-16%
O=C(COC(=O)c1n[nH]c(=O)c2ccccc12)NC1CCCCC1	-3.19%
COc1cc(NC(=O)CSCc2ccc(Cl)cc2)c(C(=O)O)cc1OC	-10.8%
O=C(Cc1n[nH]c(=O)c2ccccc12)Nc1cc(Cl)ccc1-n1cncn1	-5.46%
COc1ccc(C(=O)N/N=C/c2ccc(OC)c(COc3ccccc3)c2)cc1	-10.8%

Compound	inhibition
COc1ccc(C(=O)N/N=C/c2ccc(OC)c(COc3ccc(F)cc3)c2)cc1	-7.91%
CCC(CC)NC(=O)CO/N=C/c1ccc(Cl)cc1Cl	2.24%
O=C(O)C1C2C=CC(C2)C1C(=O)NCCCN1CCOCC1 (stereo unspecified)	-16.9%
C[C@H](CO)N1C[C@H](C)[C@@H](CN(C)S(=O)(=O)c2cccs2)Oc2ccc(NC(=O)c3ccncc3)cc2C1=O	-5.12%
CCN(CC)Cc1cc(C(=O)O)c(-c2ccccc2)o1	-10.3%
CCOC(=O)C1CCN(C2=C(NS(=O)(=O)c3ccc(Cl)cc3)C(=O)c3ccccc3C2=O)CC1	-27.4%
NC(=O)C1CCN(C2=C(NS(=O)(=O)c3ccc(Br)cc3)C(=O)c3ccccc3C2=O)CC1	23.9%
CCN1CCN(C2=C(NS(=O)(=O)c3ccc(Br)cc3)C(=O)c3ccccc3C2=O)CC1	5.79%
CC(=O)Nc1ccc(S(=O)(=O)NC2=C(N3CCN(C)CC3)C(=O)c3ccccc3C2=O)cc1	7.96%
CC1CCCN(C2=C(NS(=O)(=O)c3ccc(Cl)cc3)C(=O)c3ccccc3C2=O)C1 (stereo unspecified)	3.15%
CCOC(=O)C1CCN(C2=C(NS(=O)(=O)c3ccc(Br)cc3)C(=O)c3ccccc3C2=O)CC1	27.6%
CCOC(=O)C1CCCN(c2nc3ccccc3nc2NS(=O)(=O)c2ccc(C)cc2)C1 (stereo unspecified)	-25.9%
NC(=O)C1CCN(C2=C(NS(=O)(=O)c3ccc(Cl)cc3)C(=O)c3ccccc3C2=O)CC1	-27.5%
CCCN(CC(=O)Nc1ccccc1C)C(=O)CCNC(=O)c1ccccc1Cl	0.78%
O=C(c1ccccc1)N1CCCC(C(=O)N2CCc3ccccc3C2)C1 (stereo unspecified)	-4.42%
Cc1ccc(C)c(NCc2n[nH]c(=S)n2-c2ccccc2)c1	-0.26%
O=C(OC(C(=O)NCC1CCCO1)c1ccccn1)c1cccs1 (stereo unspecified)	-1.32%
COc1ccc(NC(=O)COC(=O)CN2C(=O)C3CCCCC3C2=O)cc1OC (stereo unspecified)	-0.56%
CC(C)C[C@H](NC(=O)C1CCN(C(=O)[C@H](Cc2ccccc2)NC(=O)OC(C)(C)C)CC1)C(=O)O	-7.8%
COC(=O)CCC(=O)N(CCN(Cc1ccccc1)C(=O)CCC(=O)OC)Cc1ccccc1	8.88%
Cc1ccc(N=Nc2c(O)[nH]c(=O)[nH]c2=O)cc1S(=O)(=O)Nc1ccc(Br)cc1	9.19%
CCc1ccc(NC(=O)CN(c2ccc(OC)cc2)S(=O)(=O)c2c(C)[nH]c(=O)[nH]c2=O)cc1	2.97%

Compound	inhibition
CN1CCN(c2ccc(S(=O)(=O)N3CCCCC3)cc2NC(=O)COc2ccc(F)cc2)CC1	-7.14%
COc1ccc(C2C(C#N)=C(N)Oc3c2ccc2cccnc32)cc1OC (stereo unspecified)	-15.7%
COC(=O)C1=C(C)OC(N)=C(C#N)C1c1cc2cc(C)ccc2nc1Cl (stereo unspecified)	11.8%
CCOC(=O)C1=C(C)OC(N)=C(C#N)C1c1cc2cc(C)ccc2nc1N1CCCCC1 (stereo unspecified)	-5.59%
CCc1ccc(C2C(C#N)=C(N)Oc3cc(N)ccc32)cc1 (stereo unspecified)	0.13%
N#CC1=C(N)Oc2c(ccc3cccnc23)C1c1ccccc1 (stereo unspecified)	25.4%
CC(=O)C1=C(C)OC(N)=C(C#N)C1c1cc2cccc(C)c2nc1Cl (stereo unspecified)	-6.22%
COc1cc(C2C(C#N)=C(N)Oc3c2ccc2ccccc32)ccc1OCC(=O)Nc1ccc(C)cc1 (stereo unspecified)	1.8%
C[n+]1cccc(C2C(C#N)=C(N)Oc3c2ccc2ccccc32)c1 (stereo unspecified)	-17.7%
CC(C)(C)c1ccc(CN(Cc2ccccc2)C(c2ccccn2)c2nnnn2C(C)(C)C)cc1 (stereo unspecified)	9.19%
C[C@H](CO)N1C[C@H](C)[C@@H](CN(C)Cc2ccc(-c3ccccc3)cc2)Oc2c(NC(=O)Cc3ccccc3)cccc2C1=O	11.9%
CC(=O)Nc1ccc(Br)cc1C(=O)C(=O)O	2.32%
C=CCc1c(C)[nH]c(=O)[nH]c1=O	-3.62%
Cc1noc(C)c1NC(=O)N(C)C[C@H]1Oc2ccc(NC(=O)NC(C)C)cc2C(=O)N([C@H](C)CO)C[C@@H]1C	-14.8%
CCCn1c(N)c(C(=O)CSc2nnc3n2CCCCC3)c(=O)n(C)c1=O	-16.1%
CC(C)CNS(=O)(=O)c1cc(C(=O)OC2CCOC2=O)c(Cl)cc1Cl (stereo unspecified)	-8.56%
COc1ccccc1CNc1ncccc1[N+](=O)[O-]	-1.95%
COc1ccccc1C(CNc1ncccc1[N+](=O)[O-])N(C)C (stereo unspecified)	-0.51%
CC(=O)c1ccc2c(c1)C1C(Cl)C(Sc3ccccc3[N+](=O)[O-])CC1C(c1ccccc1)N2 (stereo unspecified)	-9.68%
CC(=O)c1ccc2c(c1)C1C(Cl)C(Sc3ccccc3[N+](=O)[O-])CC1C(C(=O)O)N2 (stereo unspecified)	27.9%
O=C(CN1CCN(C(=O)c2ccco2)CC1)Nc1ccccc1	0.71%
CN(C)c1nc2c(c(=O)[nH]c(=O)n2C)n1CCCc1ccccc1	-3.17%

Compound	inhibition
O=C(O)CP(=O)(O)O	-2.09%
CCc1cccc(CC)c1NC(=O)CN(CC(=O)O)CC(=O)O	5.31%
Cn1c(=O)c2cc(S(=O)(=O)NC(C(=O)N3CCCCCC3)c3ccccc3)ccc2n(C)c1=O (stereo unspecified)	-3.38%
COc1ccccc1-c1cc(C(=O)NC(C)c2ccccc2)no1 (stereo unspecified)	10.7%
Nc1nc(N)c(Cc2ccc(Cl)cc2Cl)c(N)n1	-5.28%
CNc1cc(C(F)(F)F)nc(-c2ccccn2)n1	-7.32%
Clc1ccc(COc2ccccn2)c(Cl)c1	18.9%
O=C(Cc1c(F)cccc1Cl)Nc1ccccn1	-10.5%
Cc1nc(N)c(Cc2ccccc2F)c(N)n1	-3.84%
Cc1n[nH]c(C)c1Cc1c(F)cccc1Cl	-22.1%
N#C/C(=C/c1ccc(-c2ccc(C(=O)O)c(Cl)c2)o1)C(=O)NCC1CCCO1 (stereo unspecified)	9.84%
CN(CC(=O)Nc1ccncc1)S(=O)(=O)c1ccc(Cl)cc1	4.38%
CC(C)S(=O)(=O)c1cnc(N2CCOCC2)nc1N	-0.07%
Cc1cc(C(=O)CSc2nnc(N)s2)c(C)n1Cc1cccs1	-7.01%
CCS(=O)(=O)N(CC(=O)Nc1cccc2ccccc12)c1ccc(OC)cc1	-2%
CC(=O)Nc1ccc(NC(=O)C(NS(=O)(=O)c2cccc3nsnc23)C(C)C)cc1 (stereo unspecified)	4.6%
c1ccc(-c2cn(C[C@H]3CC[C@@H]([C@@H]4CC[C@H](Cn5cc(-c6ccccc6)nn5)O4)O3)nn2)cc1	1.07%
Cc1ccc(-c2cn(C[C@H]3CC[C@@H]([C@@H]4CC[C@H](Cn5cc(-c6ccc(C)cc6)nn5)O4)O3)nn2)cc1	1.46%
c1cncc(-c2cn(C[C@H]3CC[C@H](Cn4cc(-c5cccnc5)nn4)O3)nn2)c1	-19.1%
c1cncc(-c2cn(C[C@H]3CC[C@@H]([C@@H]4CC[C@H](Cn5cc(-c6cccnc6)nn5)O4)O3)nn2)c1	-3.65%
